Data: PubChem BioAssay (NCI)
The panel holds about 79,000 compounds, 15% with a hit somewhere; the sample as a whole holds those more often. A number with no mark means an inactive call. Calls of active or inactive are those of the source. No stated cut-off is given here; in the data, active means growth inhibition above about 70%; inactive means the rest.

Tests used:
[1] = NCI Yeast Anticancer Drug Screen. Data for the rad50 strain (AID 155);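 further: 0% = growth of vehicle-only cultures of the same strain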; details: S. cerevisiae rad50 strain growth inhibition, active compounds read high
Outline: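 Compounds were tested on a yeast strain with an engineered DNA damage repair alteration; the reported value is growth inhibition normalised to vehicle treatment.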

[2] = NCI Yeast Anticancer Drug Screen. Data for the mec2-1 strain (AID 157); details: S. cerevisiae mec2-1 strain, active compounds read high
Outline: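 Compounds were applied to mec2-1 yeast cells. Their growth was then compared with that of vehicle-treated cultures to give growth inhibition.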

[3] = NCI Yeast Anticancer Drug Screen. Data for the sgs1 mgt1 strain (AID 161);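 further: 0% = growth of cultures given vehicle only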; details: S. cerevisiae sgs1 mgt1 strain, active compounds read high
Outline: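 Percent growth inhibition was derived by comparing compound-exposed mutant yeast with vehicle-exposed cultures. The strain carries alterations in DNA damage repair.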

[4] = NCI Yeast Anticancer Drug Screen. Data for the cln2 rad14 strain (AID 165);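 further: 0% = growth equal to vehicle treated cultures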; details: S. cerevisiae cln2 rad14 strain, active compounds read high
Outline: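 Strain: cln2 rad14 yeast, altered in cell cycle control and DNA damage repair. Read-out: growth inhibition vs vehicle.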

[5] = NCI Yeast Anticancer Drug Screen. Data for the bub3 strain (AID 167); details: S. cerevisiae bub3 mutant strain, active compounds read high
Outline: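 Growth of a checkpoint-deficient yeast mutant is measured after compound exposure. Values represent inhibition relative to vehicle.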

[6] = NCI Yeast Anticancer Drug Screen. Data for the mlh1 rad18 strain (AID 175); details: S. cerevisiae mlh1 rad18 strain growth inhibition, active compounds read high
Outline: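 A repair-deficient yeast strain is exposed to test compound, and growth is scored relative to vehicle-treated controls.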

[7] = at 5.0 µM (retest, dose inferred, filed as 0.5)
[8] = at 50.0 µM (retest, dose inferred, filed as 5.0)

| SMILES | growth inhibition [1, 7] | growth inhibition [1, 8] | growth inhibition ([1]; at 50.0 µM) | growth inhibition [2, 7] | growth inhibition [2, 8] | growth inhibition ([2]; at 50.0 µM) | growth inhibition [3, 7] | growth inhibition [3, 8] | growth inhibition ([3]; at 50.0 µM) | growth inhibition [4, 7] | growth inhibition [4, 8] | growth inhibition ([4]; at 50.0 µM) | growth inhibition [5, 7] | growth inhibition [5, 8] | growth inhibition ([5]; at 50.0 µM) | growth inhibition [6, 7] | growth inhibition [6, 8] | growth inhibition ([6]; at 50.0 µM) |
| --- | --- | --- | --- | --- | --- | --- | --- | --- | --- | --- | --- | --- | --- | --- | --- | --- | --- | --- |
| Nc1nc(N)c2cc(Sc3cccc(C(F)(F)F)c3)ccc2n1 | 21% | 77% (active) | 68.5% | 18% | 75% (active) | 53% | 15% | 97% (active) | 79.1% (active) | 22% | 26% | 87.7% (active) | 17% | 74% (active) | 23.9% | 22% | 93% (active) | 88.8% (active) |
| NC(=Nc1nc(-c2ccccn2)cc2ccccc12)c1ccccn1 | 54% | 70% (active) | 77.2% (active) | 54% | 66% | 67.7% | 64% | 72% (active) | 69.2% | 60% | 71% (active) | 68.6% | 73% (active) | 77% (active) | 71.3% (active) | 61% | 69% | 72.2% (active) |
| COc1cc2c(c(OC)c1OC)-c1ccc(NCc3ccccc3)c(=O)cc1[C@@H](NC(C)=O)CC2 | 17% | 96% (active) | 49% | 9% | 89% (active) | 80.8% (active) | 16% | 98% (active) | 68.3% | 18% | 98% (active) | 73.7% (active) | 14% | 88% (active) | 68.3% | 16% | 97% (active) | -53.5% |
| Cc1c(O)ccc(SC#N)c1C | -7% | 82% (active) | 88.5% (active) | 2% | 74% (active) | 83.8% (active) | 7% | 75% (active) | 86.7% (active) | 29% | 85% (active) | 84% (active) | -3% | 84% (active) | 87.5% (active) | -1% | 87% (active) | 88.5% (active) |
| Cc1cc(C(N)=O)cc(C)c1C(=O)OCCCl | -4% | -1% | 31.7% | -5% | -2% | 66.4% | -4% | -2% | -4.05% | -3% | -8% | -114% | -2% | -2% | 51.9% | -57% | 0% | 58.1% |
| CN(C)c1ccc(/C=C/c2ccnc3ccccc23)cc1 | -6% | 95% (active) | 78.1% (active) | 0% | 97% (active) | 84.5% (active) | -1% | 97% (active) | 92.3% (active) | -10% | 35% | -15.1% | -1% | 97% (active) | 91.5% (active) | 19% | 93% (active) | 89.1% (active) |
| O=[N+]([O-])c1ccc(C2N(Cc3ccc(Cl)cc3)CCN2Cc2ccc(Cl)cc2)cc1 | 58% | 94% (active) | 82.2% (active) | 48% | 97% (active) | 56.5% | 79% (active) | 100% (active) | 85.8% (active) | 51% | 95% (active) | 64.5% | 78% (active) | 99% (active) | 87.6% (active) | 79% (active) | 98% (active) | 79.8% (active) |
| CC1OC(OC2C(OC3CCC4(C)C(CCC5(C)C4CC=C4C6CC(C)(C)CCC6(C(=O)O)CCC45C)C3(C)CO)OCC(O)C2O)C(O)C(O)C1O (stereo not given) | 94% (active) | 99% (active) | 89.5% (active) | 87% (active) | 100% (active) | 89.8% (active) | 95% (active) | 99% (active) | 90.3% (active) | 89% (active) | 98% (active) | 88.5% (active) | 97% (active) | 99% (active) | 87.7% (active) | 93% (active) | 98% (active) | 88.2% (active) |
| O=C1C=CC(=O)N1c1cccc2c1CCCC2 | 99% (active) | 99% (active) | 91.9% (active) | 100% (active) | 100% (active) | 93.8% (active) | 100% (active) | 99% (active) | 94.7% (active) | 99% (active) | 99% (active) | 93.5% (active) | 100% (active) | 99% (active) | 93.6% (active) | 99% (active) | 99% (active) | 93.1% (active) |
| O=C1Nc2ccc(Br)cc2C1=O | -8% | 95% (active) | 96.9% (active) | -31% | 64% | 99.7% (active) | -5% | 42% | 99.8% (active) | -6% | 36% | 66.9% | -13% | 98% (active) | 99.4% (active) | -9% | 91% (active) | 99.6% (active) |
| CCOC(=O)c1[nH]c(C#N)c(C(=O)OCC)c1C | 6% | 76% (active) | 4.15% | 1% | 23% | 26.4% | 3% | 17% | 33.8% | 1% | 45% | 12.6% | 3% | 48% | 53.2% | 4% | 66% | 10% |
| CCOc1ccc(Nc2nc3c(s2)C(=O)c2ccccc2C3=O)cc1 | 78% (active) | 99% (active) | 90.7% (active) | 99% (active) | 99% (active) | 92.1% (active) | 90% (active) | 99% (active) | 92.7% (active) | 58% | 98% (active) | 90.8% (active) | 98% (active) | 99% (active) | 92.5% (active) | 89% (active) | 98% (active) | 91.8% (active) |
| Oc1c(Cl)cc(Cl)cc1C(c1cc(Cl)cc(Cl)c1O)C(Cl)(Cl)Cl | -2% | 99% (active) | 99% (active) | 0% | 100% (active) | 99.5% (active) | -4% | 99% (active) | 99.5% (active) | -2% | 97% (active) | 98.7% (active) | -2% | 99% (active) | 99.2% (active) | 0% | 99% (active) | 99.2% (active) |
| CC12CCC(O)CC1=CCC1C2CCC2(C)C3=NN=CC3CC12 (stereo not given) | 38% | 99% (active) | 96.6% (active) | 16% | 100% (active) | 99.4% (active) | 35% | 100% (active) | 98.5% (active) | 7% | 100% (active) | 99.2% (active) | 31% | 100% (active) | 99.3% (active) | 50% | 100% (active) | 99.5% (active) |
| CC(C)c1ccc(C(=O)OC2CCCC2)cc1 | 8% | 98% (active) | 96.5% (active) | 9% | 100% (active) | 99.2% (active) | 9% | 99% (active) | 54.6% | 6% | 99% (active) | 94.3% (active) | 4% | 99% (active) | 53% | 4% | 99% (active) | 93.3% (active) |
| Cc1cc(N/N=C/c2ccccn2)nc2ccccc12 | 20% | 94% (active) | 88.7% (active) | 7% | 95% (active) | 92.3% (active) | 21% | 95% (active) | 89.8% (active) | 22% | 93% (active) | 83.9% (active) | 8% | 98% (active) | 85.7% (active) | 11% | 95% (active) | 90% (active) |
| O=[N+]([O-])c1ccc2c(c1)Cc1ccccc1-2 | 15% | -11% | 63.5% | -10% | -25% | 9.35% | 8% | 5% | 25.2% | -2% | -20% | -13.5% | 0% | -59% | -17.2% | 20% | 2% | 67.2% |
| CC(=O)c1ccc2c(c1)CCc1ccccc1-2 | 2% | 85% (active) | 12.5% | -33% | 49% | -8.9% | 2% | 55% | 36.1% | 2% | 8% | 52.5% | 45% | 89% (active) | 30.4% | 1% | 79% (active) | 15.9% |
| CCNc1nnnn1CC | -37% | 1% | -2.5% | -2% | -2% | 2.1% | 0% | 5% | -5.35% | 2% | 4% | 12.3% | -1% | -2% | 22.9% | 6% | 18% | 2.8% |
| CCCCCCCCCCCCN1C(C)=CS/C1=C\C=C\c1scc(C)[n+]1CCCCCCCCCCCC | 9% | 94% (active) | 88% (active) | -4% | 97% (active) | 89.2% (active) | 18% | 96% (active) | 84.7% (active) | 4% | 91% (active) | 85% (active) | 23% | 95% (active) | 85% (active) | 1% | 93% (active) | 83% (active) |
